# Screening data: PubChem, several laboratories
# Anthrax LF inh2: inhibitors of Bacillus anthracis lethal factor protease | P15917 | multiplex microsphere protease cleavage assay, LF | inhibition, % at 10 µM | 360,000 tested, 0.12% active | AID 588501; further: plate controls were buffer without enzyme for full effect and enzyme alone for no effect
# BoNT A protease: inhibitors of Botulinum neurotoxin A light chain protease; multiplex microsphere protease substrate cleavage, flow cytometry; inhibition, % at 10 µM; 360,000 tested, 0.17% active; further: plate controls were buffer without enzyme for full effect and enzyme alone for no effect
# PfHsp40 rescue: rescue of PfHsp40-mediated yeast toxicity; growth rescue, % at 12.5 µM; 340,000 tested, 0.68% active; S. cerevisiae expressing PfHsp40, growth rescue, ATP luminescence; in the data active means growth rescue above about 28%, passing the limit was not always enough; inconclusive means no clear call, values can overlap the other calls;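 further: yeast W303a lacking pdr1 and pdr3 grown in galactose medium; growth measured after three days at 30 °C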
# MazF activator: increases E. coli MazEF RNase cleavage of RNA; P0AE70; FAM/BHQ RNA-DNA oligo cleavage fluorescence, 5 h; activation, % at 20 µM; 350,000 tested, 0.32% active; in the data active means activation above about 50%
# Target sequence (P0AE70 whole entry, looked up): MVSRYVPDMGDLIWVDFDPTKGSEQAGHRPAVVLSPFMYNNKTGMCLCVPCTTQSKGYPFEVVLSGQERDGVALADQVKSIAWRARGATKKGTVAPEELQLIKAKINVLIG
# Autofluor counter: counter-screen for toxin protease inhibitors: compound fluorescence; AID 624483; compound autofluorescence counterscreen, microsphere flow cytometry; active compounds read high; fluorescence intensity (concentration not given with the values); 360,000 tested, 3.1% active; in the data active means fluorescence intensity above about 16000; inconclusive means no clear call, values can overlap the other calls
# BoNT-F LC inh: blocks Botulinum neurotoxin F light chain protease; Multiplex microsphere protease cleavage assay, flow cytometry; inhibition, % at 10 µM; 360,000 tested, 0.22% active; AID 588497; in the data active means inhibition above about 35%, passing the limit was not always enough; inconclusive means no clear call, values can overlap the other calls; further: plate controls were buffer without enzyme for full effect and enzyme alone for no effect
# The depositor's hits bear a star; ? = inconclusive; nt = not tested or not shown. Sampled rows, rich in hits. Any-hit rate of the full collection: about 4.3%. Unless noted, no stated cut-off is given here; in the data, active means inhibition above about 30%; inconclusive means no clear call, values can overlap the other calls; inactive means below that.
SMILES,Anthrax LF inh2,BoNT A protease,PfHsp40 rescue,MazF activator,Autofluor counter,BoNT-F LC inh
O=S(=O)(Nc1ccc(Cc2ccncc2)cc1)c1ccc(Br)s1,-1.4,-0.7,0.7,3.9,16939*,-2.4
NC(=O)C1CCN(c2nc(C3CC3)nc3c2nnn3Cc2ccccc2Cl)CC1,-3.4,?,1.2,-0.6,25043*,-4.7
CC1CCCN(C/C=C/c2ccccc2[N+](=O)[O-])C1 (stereo not drawn),-4.0,1.4,-0.7,0.6,20230*,-0.4
O=C(Cn1cc([N+](=O)[O-])cn1)N1N=C(C(F)F)CC1(O)C(F)F (stereo not drawn),0.0,2.1,-1.2,6.6,22225*,4.1
Cc1ccc(S(=O)(=O)CNC(=S)c2ccc3ccccc3c2)cc1,-1.1,?,8.9,0.8,22964*,0.9
CC(NC(=O)c1ccc2c(c1)OCO2)C1CCCO1 (stereo not drawn),0.4,0.1,0.4,-5.6,22158*,0.8
Cc1ccc2c(N)c(C)ccc2c1,-5.1,1.2,-0.2,1.5,3425,12.3
CSc1ncccc1C(=O)OCC(=O)NCCCc1ccccc1,15.1,0.9,2.1,1.0,8744,2.9
CCCn1c(SCC(=O)Nc2nc3ccccc3s2)nc2c1c(=O)n(C)c(=O)n2C,-0.2,0.0,-0.9,66.5*,3717,8.9
O=C(O)c1ccc(/C=N/NC(=O)c2cc(-c3ccc4c5c(cccc35)CC4)n[nH]2)cc1,-3.5,-0.6,-1.2,0.3,2073,-2.1
Cc1ccc(C(=O)N/C(=C\c2ccc(-c3cccc([N+](=O)[O-])c3)o2)C(=O)NC(C)(C)C)cc1,0.1,1.0,-1.0,6.4,2492,-8.2
C=CCSc1ncccc1C(=O)NCc1ccccc1,-3.0,3.0,-0.4,1.4,21460*,3.3
Cc1ccc(NCCC(=O)c2ccc(Cl)c(Cl)c2)cc1,-0.1,?,-0.3,-4.9,23171*,-2.8
CC1CCCN(S(=O)(=O)c2ccc3c(c2)OCCO3)C1 (stereo not drawn),-0.9,-0.9,nt,-5.7,3887,3.8
O=[N+]([O-])c1cc(C(F)(F)F)ccc1N1CCC(O)CC1,-6.6,-0.3,0.8,2.1,4280,-4.6
Cc1c(C(=O)Oc2cc(N)n(S(C)(=O)=O)n2)cccc1[N+](=O)[O-],-0.5,-0.3,0.3,73.8*,1969,5.3
O=C(Cn1cnc2ccccc2c1=O)OCCCCN1C(=O)c2ccccc2C1=O,-3.8,-1.9,1.1,0.8,23990*,-5.3
CCOC(=O)[C@@H]1[C@H]2COc3cc(OC)ccc3[C@H]2N2C(=O)N(c3ccc(C)cc3)C(=O)[C@]12C,2.4,-0.5,0.7,4.5,3813,0.1
CC1=NN(c2ccccc2)C(=O)/C1=C\N1CC(C)OC(C)C1 (stereo not drawn),-2.8,1.2,0.3,-12.7,16159*,0.0
c1ccc(N/N=C(\Cc2ncc[nH]2)c2ccccc2)cc1,-1.5,-0.8,0.5,14.2,4410,-8.6
CC(=O)Nc1ccc(Oc2ccccc2)cc1,-10.8,-2.0,1.9,-1.2,5703,-5.0
O=S(=O)(Nc1ccc2c(c1)OCO2)c1ccc(F)c(F)c1,-9.2,0.3,-0.1,0.7,3771,-1.5
COc1ccc(CN2CCNC(=O)C2CC(=O)N(C)Cc2ccon2)c(OC)c1 (stereo not drawn),-16.0,-4.5,0.8,-11.5,3784,-7.6
OC(c1ccccc1)(c1ccccc1)c1ccncc1,-0.6,-0.7,-1.1,2.9,2777,-2.5
Cc1ccc2c(c1)N(CC(=O)N1CCCc3ccccc31)C(=O)CO2,-3.9,-0.9,-0.8,5.8,16620*,-1.4
SMILES,Anthrax LF inh2,BoNT A protease,PfHsp40 rescue,MazF activator,Autofluor counter,BoNT-F LC inh
COc1ccc(N(CC(=O)NC2CC3CCC2C3)S(=O)(=O)c2ccccc2)cc1Cl (stereo not drawn),1.2,-3.6,0.1,6.2,7050,2.5
C=CCn1c(SCc2ccc(C#N)cc2)nnc1-c1ccccc1,1.5,-0.2,-1.1,-3.0,22580*,-0.2
Cc1ccc(CN(CC(=O)NCCc2ccccc2)C(=O)CCCC(=O)Nc2cc(C)on2)cc1,0.1,-0.4,0.7,4.1,17240*,0.1
CCN(CC)c1ccc(/C=N/NC(=O)c2ccc([N+](=O)[O-])cc2)cc1,-1.5,-0.7,-0.7,6.2,2390,-3.1
O=C1CC(=O)N(c2ccc(Cl)cc2Cl)C(=O)N1,-4.3,2.6,-0.5,6.6,21690*,3.6
CC(NC(=O)c1ccccc1)c1ccc(Br)cc1 (stereo not drawn),1.5,-0.2,-0.8,4.9,4597,0.0
Cc1ccc(NC(=O)NC2CCCCC2)cc1Cl,0.6,5.1,0.8,5.6,21618*,3.6
CCNS(=O)(=O)c1ccc(Br)c(OC)c1,-1.8,-0.9,-0.6,3.8,20265*,0.0
